Outcome and AC50 data for 26 molecules are collected here from PubChem BioAssay (EPA / NIEHS).

Records with an inconclusive call do not appear. Active and inactive are the calls of the source. The calls were made as follows: active = hit-call score of the fitted dose curve at least 0.9, where 1 is the maximum; inconclusive = response in the unintended direction; inactive = score below 0.9.

Experiment [1] can be described thus: Tanguay_ZF_120hpf_AXIS_legacy: (Legacy) Oregon State University Tanguay Lab 120 Hour Post-fertilization zebrafish Assay for Body Axis Malformation (AID 2283635).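 As to AC50: potency for an increased fraction of larvae scored with body axis malformation.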 The method in brief:
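Chorion is removed with pronase at 4 hpf, then single 6 hpf embryos are dosed (final DMSO 0.64%) and held statically at 28C in sealed, foil-covered plates. At 120 hpf body axis malformation is recorded as present or absent.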

The nature of experiment [2]: Tanguay_ZF_120hpf_SNOU_legacy: (Legacy) Oregon State University Tanguay Lab 120 Hour Post-fertilization zebrafish Assay for Snout Malformation (AID 2283637). The method in brief:
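Binary snout-malformation call at 120 hpf in wild-type 5D embryos, chorion removed by pronase, under static exposure from 6 hpf at 28C (0.64% DMSO). Embryos dying by 24 or 120 hpf excluded.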

Experiment [3] is described as follows: Tanguay_ZF_120hpf_JAW_legacy: (Legacy) Oregon State University Tanguay Lab 120 Hour Post-fertilization zebrafish Assay for Jaw Malformation (AID 2283638). The method in brief:
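Steps: dechorionate 4 hpf embryos (pronase); plate 1/well at 6 hpf; add test chemical, 0.64% DMSO final; seal, cover, hold at 28C statically to 120 hpf; score jaw defect presence/absence microscopically. Dead embryos not scored.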

Experiment [4] can be described thus: Tanguay_ZF_120hpf_OTIC_legacy: (Legacy) Oregon State University Tanguay Lab 120 Hour Post-fertilization zebrafish Assay for Otic Vesicle Malformation (AID 2283639). The method in brief: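 Wild-type zebrafish larvae, whole-embryo exposure from early stage to 120 hpf at 28C. Binary brightfield scoring of otic vesicle morphology, fitted in the positive direction against the DMSO baseline.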

A short description of experiment [5]: Tanguay_ZF_120hpf_PE_legacy: (Legacy) Oregon State University Tanguay Lab 120 Hour Post-fertilization zebrafish Assay for Pericardial Edema (AID 2283640).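 As to AC50: potency for increased incidence of pericardial edema versus DMSO baseline.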 The method in brief:
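Embryos from wild-type 5D adults were staged, then dosed in 0.64% DMSO. They were kept sealed in the dark at 28C until 120 hpf. Pericardial edema was then recorded as present or absent.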

The nature of experiment [6]: Tanguay_ZF_120hpf_BRAI_legacy: (Legacy) Oregon State University Tanguay Lab 120 Hour Post-fertilization zebrafish Assay for Brain Malformation (AID 2283641). The method in brief:
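Wild-type 5D larvae, static waterborne exposure to 120 hpf, 28C, 0.64% v/v DMSO. Brightfield scoring of brain defects, binary; dead embryos excluded. Positive ctrl 5uM trimethyltin chloride.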

The nature of experiment [7]: Tanguay_ZF_120hpf_SOMI_legacy: (Legacy) Oregon State University Tanguay Lab 120 Hour Post-fertilization zebrafish Assay for Somite Malformation (AID 2283647). The method in brief: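 Read-out: presence or absence of somite malformation in 120 hpf larvae, gain-of-signal relative to DMSO baseline. Embryos lacked chorion (pronase, 4 hpf) and were exposed statically from 6 hpf at 28C; dead larvae not scored.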

Experiment [8] can be described thus: Tanguay_ZF_120hpf_PFIN_legacy: (Legacy) Oregon State University Tanguay Lab 120 Hour Post-fertilization zebrafish Assay for Pectoral Fin Malformation (AID 2283648).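 Also: each larva judged yes or no for fin defect by brightfield with dead larvae skipped.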 The method in brief:
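Pectoral fin malformation was recorded as a binary endpoint at 120 hpf in wild-type Tropical 5D larvae, which had been dechorionated and exposed statically from 6 hpf at 28C in 0.64% DMSO. Dead embryos were excluded.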

Experiment [9] is described as follows: Tanguay_ZF_120hpf_CFIN_legacy: (Legacy) Oregon State University Tanguay Lab 120 Hour Post-fertilization zebrafish Assay for Caudal Fin Malformation (AID 2283649). The method in brief: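 Binary presence or absence of caudal fin malformation at 120 hpf, read by brightfield microscopy, with DMSO as baseline. Larvae came from 5D wild-type embryos exposed statically from 6 hpf at 28C after pronase dechorionation.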

A short description of experiment [10]: Tanguay_ZF_120hpf_EYE_legacy: (Legacy) Oregon State University Tanguay Lab 120 Hour Post-fertilization zebrafish Assay for Eye Malformation (AID 2283636). The method in brief: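 Binary brightfield scoring of eye defects at 120 hpf after static exposure from 6 hpf of single pronase-dechorionated wild-type embryos (28C, 0.64% DMSO). Non-mortality endpoints omitted where embryos died; fit vs DMSO.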

Regarding `CC(=O)c1ccc2c(c1)[C@H](NC(=O)c1ccc(F)cc1)[C@@H](O)C(C)(C)O2`, the molecule was classed as inactive in experiment [1], in [2], in experiment [3], in [4], in experiment [5] and in [6]. Also, the molecule was classed as inactive in experiment [7], in experiment [8] and in experiment [9].

With `CC(C)CC(C)(O)C#CC(C)(O)CC(C)C` (stereo not given), the call in experiment [1], in [10], in experiment [3], in [4], in experiment [5] and in experiment [6] was inactive.

Consider `CC1(C)C(=O)N(Br)C(=O)N1Br`, for which the molecule was classed as inactive in experiment [1], in [10], in experiment [2], in experiment [3], in experiment [5] and in experiment [6]. In addition, the call in [7], in [8] and in experiment [9] was inactive.

In the case of `CC(C)=CCCC(C)CCO` (stereo not given), the result in experiment [1], in experiment [10], in experiment [2], in experiment [4], in [5] and in experiment [6] was inactive. The molecule was called inactive in [7], in experiment [8] and in [9].

Turning to `O=C1CCCCCN1`, the molecule was classed as inactive in experiment [2], in [3], in [4], in experiment [5], in experiment [6] and in experiment [7]. Moreover, the molecule was called inactive in experiment [9].

For the molecule `COC(=O)CC(=O)OC`, the result in experiment [1], in experiment [2], in experiment [3], in [4], in [6] and in experiment [7] was inactive. In addition, in [8], the molecule was called inactive.

As to `Cn1cnc([N+](=O)[O-])c1Sc1ncnc2nc[nH]c12`, the outcome in [1], in experiment [2], in [3], in experiment [4], in [7] and in experiment [9] was inactive.

For the molecule `Cc1c(-c2cccnc2)c2ccccc2n1CCCCC(=O)O`, the outcome in [1], in experiment [10], in experiment [3], in experiment [4], in experiment [5] and in experiment [6] was inactive. The molecule was called inactive in experiment [7] and in [9].

As for `CCOC(=O)c1ccc(C2CCC(NC[C@H](O)COc3ccc(O)c(NS(C)(=O)=O)c3)CC2)cc1` (stereo not given in full), the molecule was called inactive in [1], in [2], in experiment [4], in experiment [5], in experiment [6] and in experiment [7]. For the same molecule, the molecule was called inactive in [8] and in experiment [9].

For the molecule `COCCOCCOCCOC`, the molecule was classed as inactive in experiment [10], in experiment [2], in experiment [3], in [5], in experiment [6] and in experiment [8]. Besides, the molecule was classed as inactive in experiment [9].

As to `CN(C)c1ccc(N=NS(=O)(=O)O)cc1`, the molecule was classed as inactive in experiment [1], in experiment [2], in [3], in [4], in [5] and in [7].

Take `O=C(O)CCN(C1(C(=O)NO)CCCC1)S(=O)(=O)c1ccc(Oc2ccc(F)cc2)cc1`: the call in [10], in experiment [2], in experiment [3], in [6], in [7] and in experiment [8] was inactive. Besides, the molecule was classed as inactive in experiment [9].

Turning to `O=C1CCC(N2C(=O)c3ccccc3C2=O)C(=O)N1` (stereo not given), the outcome in [1], in [2], in [4], in [8] and in [9] was inactive.

For the molecule `CCCCCCCCO`, the molecule was called inactive in experiment [10], in experiment [2], in [3], in experiment [5], in experiment [6] and in experiment [7]. Besides, the molecule was classed as inactive in experiment [8] and in [9].

Usually AC50 stands for the midpoint of the concentration-response curve, whichever way the signal moves. For the molecule `On1ccccc1=S`, the AC50 in experiment [1] was 35.4 nM (active); in [2] it was 206 nM (active); in experiment [5], 29.3 nM (active). In addition, the molecule was called inactive in experiment [3], in [4], in experiment [6], in experiment [7], in experiment [8] and in experiment [9].

In the case of `COc1ccc(/C=C/S(=O)(=O)NC(=O)c2ccc(C)cc2Cl)cc1`, the outcome in experiment [2], in experiment [3], in [4], in experiment [5], in [6] and in experiment [7] was inactive. Also, the molecule was classed as inactive in experiment [8] and in experiment [9].

As to `Cc1ccc(O)cc1`, the call in experiment [1], in [2], in experiment [3], in experiment [4], in experiment [5] and in [6] was inactive. The outcome in experiment [8] was inactive.

For `CC(C)=CCC/C(C)=C\CO`, the molecule was classed as inactive in experiment [10], in [3], in [4], in experiment [5], in [6] and in experiment [8]. For the same molecule, in experiment [9], the call was inactive.

With `CN(C)c1ccc(Cc2ccc(N(C)C)cc2)cc1`, the molecule was classed as inactive in [1], in experiment [10], in experiment [2], in experiment [3], in [5] and in [6]. Moreover, the call in [7], in experiment [8] and in [9] was inactive.

On to `CC1=CC(=O)CC(C)(C)C1`, for which the outcome in [1], in [10], in experiment [2], in experiment [4], in experiment [5] and in experiment [6] was inactive. Further, the outcome in [8] and in experiment [9] was inactive.

On to `CC(O)CN(CCN(CC(C)O)CC(C)O)CC(C)O` (stereo not given), for which the result in experiment [1], in [10], in experiment [2], in [4], in [5] and in experiment [6] was inactive. The molecule was called inactive in experiment [7], in [8] and in [9].

`C=CCCCCCCCCC(=O)O`: the molecule was called inactive in [1], in [10], in experiment [2], in experiment [3], in experiment [5] and in [6]. Further, the result in [7], in [8] and in [9] was inactive.

For `CCOCCO`, the call in experiment [1], in experiment [2], in experiment [5], in experiment [6] and in experiment [9] was inactive.

Turning to `CCc1cc(SCc2sc(-c3ccc(C(F)(F)F)cc3)nc2CN2CCN(c3ccc(OC)cc3)CC2)ccc1OCC(=O)O`, in [1], the AC50 was 26000 nM (active). The result in experiment [10], in [2], in experiment [3], in [5], in experiment [6] and in experiment [7] was inactive. In addition, the molecule was called inactive in experiment [9].

Take `CCCCCCc1ccc(O)cc1O`: the result in experiment [10], in experiment [2], in experiment [3], in experiment [4], in [5] and in [6] was inactive. Further, the call in experiment [8] was inactive.

Turning to `Nc1cccc(N)c1`, the result in experiment [1], in experiment [2], in [3], in [4], in [5] and in experiment [7] was inactive. Further, the result in experiment [8] was inactive.
